Experimental findings from PubChem BioAssay (NCATS) are described below.

The nature of assay [1]: qHTS for Inhibitors of the Functional Ribonucleoprotein Complex (vRNP) of Lymphocytic Choriomeningitis Arenaviruses (LCMV): Viability assay - alamar blue signal for LCMV Primary Screen (AID 1347085; calls by dose curve; tested in HEK293 reporter line; note: nearly all actives have a fitted effect of over 80% in size; note: potency is the fitted concentration of half-maximal effect). As to conditions: alamar blue viability counter-screen, LCMV vRNP screen cells; series mostly up to 57.5 µM.
The target in assay [2] is Nucleoprotein (Lymphocytic choriomeningitis virus (strain Armstrong)) (UniProt P09992). Briefly: qHTS for Inhibitors of the Functional Ribonucleoprotein Complex (vRNP) of Lymphocytic Choriomeningitis Arenaviruses (LCMV): LCMV Primary Screen - GLuc reporter signal (AID 1347086; calls by dose curve; note: nearly all actives have a fitted effect of over 70% in size; note: potency is the fitted concentration of half-maximal effect). To be noted: LCMV minigenome vRNP cell assay, Gaussia luciferase reporter; series mostly up to 57.5 µM. In general terms: Quantitative high-throughput screening tests each substance at several concentrations.

The nature of assay [3]: qHTS of pediatric cancer cell lines to identify multiple opportunities for drug repurposing: Primary screen for TC32 cells (AID 1347089). Note: nearly all actives have a fitted effect of over 60% in size. Note: potency is the fitted concentration of half-maximal effect. As to conditions: TC32 Ewing sarcoma viability, CellTiter-Glo luminescence, 48 h; series mostly up to 45.8 µM. In outline: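 Luminescent CellTiter-Glo read-out of metabolically active TC32 cells after 48 h compound exposure. Primary: MIPE 11-point, 0.78 nM–46 µM; NPC 8-point, 0.59 nM–46 µM. Confirmatory: 11-point dilutions.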

A short description of assay [4]: qHTS of pediatric cancer cell lines to identify multiple opportunities for drug repurposing: Primary screen for DAOY cells (AID 1347090). Note: nearly all actives have a fitted effect of over 55% in size. Note: potency is the fitted concentration of half-maximal effect. To be noted: DAOY medulloblastoma viability, CellTiter-Glo luminescence, 48 h; series mostly up to 46 µM. In outline: (§1)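 Eight- or eleven-point concentration series, 48 h treatment at 37 degrees C in growth media; readout CellTiter-Glo luminescence. Potency and efficacy were taken from the concentration-response curves.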

Assay [5] can be described thus: qHTS of pediatric cancer cell lines to identify multiple opportunities for drug repurposing: Primary screen for SJ-GBM2 cells (AID 1347091). Note: potency is the fitted concentration of half-maximal effect. As to conditions: SJ-GBM2 viability, CellTiter-Glo luminescence, 48 h; series mostly up to 46 µM. In outline:
as §1

Assay [6] in a line: qHTS of pediatric cancer cell lines to identify multiple opportunities for drug repurposing: Primary screen for SK-N-MC cells (AID 1347093). Note: potency is the fitted concentration of half-maximal effect. To be noted: SK-N-MC viability, CellTiter-Glo luminescence, 48 h; series mostly up to 46 µM. A digest of the protocol: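 Metabolically active cells were quantified by ATP-dependent luminescence (CellTiter-Glo, 15 min at room temperature) following 48 h treatment. Cells had been plated at 500-1,000 per well and settled for 5 h beforehand.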

The nature of assay [7]: qHTS of pediatric cancer cell lines to identify multiple opportunities for drug repurposing: Primary screen for U-2 OS cells (AID 1347096). Note: nearly all actives have a fitted effect of over 50% in size. As to conditions: U-2 OS viability, CellTiter-Glo luminescence, 48 h; series mostly up to 46 µM. A digest of the protocol: (§2)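 Cells (500-1,000/well) in growth media were settled 5 h at 37 degrees C, then given compounds for 48 h. Viability was read as CellTiter-Glo luminescence. Primary runs used MIPE at 11 points (0.78 nM-46 µM) and NPC at 8 points (0.59 nM-46 µM); follow-ups used 11 points.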

Assay [8] can be described thus: qHTS of pediatric cancer cell lines to identify multiple opportunities for drug repurposing: Primary screen for Saos-2 cells (AID 1347097). Note: nearly all actives have a fitted effect of over 40% in size. Note: potency is the fitted concentration of half-maximal effect. As to conditions: Saos-2 viability, CellTiter-Glo ATP luminescence, 48 h; series mostly up to 46 µM. In outline: (§3)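 Primary screen of approved and investigational compounds on cells in growth media at 37 degrees C, 5% CO2. MIPE set at 11-point and NPC set at 8-point dilutions; viability scored by ATP-based luminescence at 48 hours.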

Assay [9] is described as follows: qHTS of pediatric cancer cell lines to identify multiple opportunities for drug repurposing: Primary screen for LAN-5 cells (AID 1347100). Note: potency is the fitted concentration of half-maximal effect. As to conditions: LAN-5 neuroblastoma viability, CellTiter-Glo luminescence, 48 h; series mostly up to 46 µM. A digest of the protocol: as §2
Assay [10] is described as follows: qHTS of pediatric cancer cell lines to identify multiple opportunities for drug repurposing: Primary screen for Rh18 cells (AID 1347102). Note: nearly all actives have a fitted effect of over 65% in size. As to conditions: Rh18 rhabdomyosarcoma viability, CellTiter-Glo luminescence, 48 h; series mostly up to 46 µM. In outline:
as §2

Assay [11] in a line: qHTS of pediatric cancer cell lines to identify multiple opportunities for drug repurposing: Primary screen for MG 63 (6-TG R) cells (AID 1347105). Note: nearly all actives have a fitted effect of over 50% in size. Note: potency is the fitted concentration of half-maximal effect. To be noted: MG 63 (6-TG R) viability, CellTiter-Glo, 48 h; series mostly up to 46 µM. In outline:
as §3

The nature of assay [12]: qHTS of pediatric cancer cell lines to identify multiple opportunities for drug repurposing: Primary screen for control Hh wild type fibroblast cells (AID 1347106).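 Note: a drop in luminescence marks cytotoxicity and a rise apparent proliferation; nearly all actives have a fitted effect of over 55% in size.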 To be noted: Hh wild-type fibroblast viability, CellTiter-Glo luminescence, 48 h; series mostly up to 46 µM. In outline:
as §2

The nature of assay [13]: qHTS of pediatric cancer cell lines to identify multiple opportunities for drug repurposing: Primary screen for A673 cells (AID 1347092). Note: potency is the fitted concentration of half-maximal effect; nearly all actives have a fitted effect of over 45% in size. As to conditions: A673 Ewing sarcoma viability, CellTiter-Glo ATP luminescence, 48 h; series mostly up to 46 µM. In outline: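 A673 cells (500-1,000 cells/well in growth media) were pre-incubated 5 h at 37 degrees C, then exposed to compounds for 48 h. Viability was read as CellTiter-Glo luminescence; concentration-response curves came directly from the primary screen.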

Assay [14] can be described thus: qHTS of pediatric cancer cell lines to identify multiple opportunities for drug repurposing: Primary screen for NB-EBc1 cells (AID 1347095). Note: potency is the fitted concentration of half-maximal effect. As to conditions: NB-EBc1 neuroblastoma viability, CellTiter-Glo luminescence, 48 h; series mostly up to 46 µM. A digest of the protocol:
as §3

Assay [15] can be described thus: qHTS of pediatric cancer cell lines to identify multiple opportunities for drug repurposing: Primary screen for NB1643 cells (AID 1347099). Note: potency is the fitted concentration of half-maximal effect; nearly all actives have a fitted effect of over 50% in size. As to conditions: NB1643 neuroblastoma viability, CellTiter-Glo luminescence, 48 h; series mostly up to 46 µM. A digest of the protocol:
as §3

Assay [16] in a line: qHTS of pediatric cancer cell lines to identify multiple opportunities for drug repurposing: Primary screen for OHS-50 cells (AID 1347103). Note: potency is the fitted concentration of half-maximal effect; nearly all actives have a fitted effect of over 40% in size. To be noted: OHS-50 osteosarcoma viability, CellTiter-Glo luminescence, 48 h; series mostly up to 57.3 µM. A digest of the protocol:
(§4)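 Cells (500-1,000/well) rested 5 h, then received compounds for 48 h; metabolically active cells were measured by CellTiter-Glo luminescence. Final concentrations spanned up to 46 µM (MIPE, 11-point) or 0.59 nM-46 µM (NPC, 8-point) in primary screens, 11-point in follow-ups.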

Assay [17] can be described thus: qHTS of pediatric cancer cell lines to identify multiple opportunities for drug repurposing: Primary screen for BT-37 cells (AID 1347094). Note: potency is the fitted concentration of half-maximal effect. As to conditions: BT-37 viability, CellTiter-Glo luminescence, 48 h; series mostly up to 57.3 µM. A digest of the protocol:
as §3

Assay [18] can be described thus: qHTS of pediatric cancer cell lines to identify multiple opportunities for drug repurposing: Primary screen for RD cells (AID 1347104). Note: nearly all actives have a fitted effect of over 55% in size. Note: potency is the fitted concentration of half-maximal effect. To be noted: RD rhabdomyosarcoma viability, CellTiter-Glo luminescence, 48 h; series mostly up to 46 µM. In outline:
as §3

Assay [19] can be described thus: qHTS of pediatric cancer cell lines to identify multiple opportunities for drug repurposing: Primary screen for SK-N-SH cells (AID 1347098).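 Note: DMSO served as neutral control and bortezomib at 2.3 µM as positive control; nearly all actives have a fitted effect of over 65% in size.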 To be noted: SK-N-SH viability, CellTiter-Glo luminescence, 48 h; series mostly up to 57 µM. A digest of the protocol:
as §4

Assay [20] in a line: qHTS of pediatric cancer cell lines to identify multiple opportunities for drug repurposing: Primary screen for BT-12 cells (AID 1347101). Note: nearly all actives have a fitted effect of over 25% in size. Note: potency is the fitted concentration of half-maximal effect. As to conditions: BT-12 viability, CellTiter-Glo luminescence, 48 h; series mostly up to 57.3 µM. In outline:
as §4

Records with an inconclusive call do not appear. The source made the active and inactive calls. Unless noted, calls come from the whole dose curve; as a rule, active = well fitted curve in the direction sought with a large enough effect; inconclusive = small, poorly fitted or top-dose-only effect, or another doubt; inactive = no such curve, though single readings can be large; an effect the other way counts as inactive or inconclusive.

Sequence of Nucleoprotein (Lymphocytic choriomeningitis virus (strain Armstrong)) (P09992 whole entry, looked up): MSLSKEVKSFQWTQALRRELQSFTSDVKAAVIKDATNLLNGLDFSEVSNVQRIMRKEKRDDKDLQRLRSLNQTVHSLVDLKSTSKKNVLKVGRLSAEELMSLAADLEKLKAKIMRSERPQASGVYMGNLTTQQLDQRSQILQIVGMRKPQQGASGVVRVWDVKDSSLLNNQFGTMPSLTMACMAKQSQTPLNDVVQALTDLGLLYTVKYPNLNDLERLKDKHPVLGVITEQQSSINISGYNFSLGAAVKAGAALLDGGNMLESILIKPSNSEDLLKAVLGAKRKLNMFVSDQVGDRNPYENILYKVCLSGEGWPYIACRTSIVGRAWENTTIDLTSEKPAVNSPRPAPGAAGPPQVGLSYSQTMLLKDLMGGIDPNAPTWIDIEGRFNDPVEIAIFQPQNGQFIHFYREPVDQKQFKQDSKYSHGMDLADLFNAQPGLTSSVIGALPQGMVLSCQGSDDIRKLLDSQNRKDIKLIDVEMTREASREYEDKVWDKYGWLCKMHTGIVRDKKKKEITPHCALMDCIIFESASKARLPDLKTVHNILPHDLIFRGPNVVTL

As for `COc1ccc2c(c1)CN(C)CC2c1ccc(Cl)c(Cl)c1` (stereo unspecified), the Potency entry in [1], in [2], in assay [3], in assay [4], in assay [7] and in [10] was “inactive” in each case. The Potency result in [11] and in assay [12] was “inactive” each time. Further, the Potency in assay [5] was 18.7 µM (active); in assay [6] it was 18.7 µM (active); in [8], 18.7 µM (active); in assay [9], 20.9 µM (active).

In the case of `COc1cc([C@@H]2c3cc4c(cc3[C@@H](O)C3COC(=O)C32)OCO4)cc(OC)c1O` (stereo partly specified), the Potency in assay [1] is 0.172 µM (active); in assay [2] it was 0.153 µM (active); in assay [3], 0.37 µM (active); in assay [5] it was 0.0148 µM (active); in assay [13], 0.0372 µM (active); in assay [6] it was 0.0469 µM (active). Moreover, the Potency was 0.0066 µM (active) in assay [14]; 0.0209 µM (active) in assay [8]; 6.62 µM (active) in assay [15]; 0.0132 µM (active) in assay [9]; 0.0343 µM (active) in assay [16]. The Potency result in [7], in [10] and in [11] was “inactive” each time.

As to `CCNC(=O)C[C@@H]1N=C(c2ccc(Cl)cc2)c2cc(OC)ccc2-n2c(C)nnc21`, the Potency in assay [1] is 1.22 µM (active); in assay [2], 1.22 µM (active); in assay [4], 5.9 µM (active); in assay [5] it was 5.9 µM (active); in assay [6], 1.32 µM (active); in assay [17], 7.69 µM (active). The Potency was 10.5 µM (active) in assay [14]; 4.69 µM (active) in assay [8]; 1.05 µM (active) in [15]; 2.35 µM (active) in assay [9]; 1.53 µM (active) in assay [16]; 1.18 µM (active) in [18]. Further, in assay [11], the Potency was 0.469 µM (active). The Potency entry in assay [12] is “inactive”.

For the molecule `Clc1ccccc1C(c1ccccc1)(c1ccccc1)n1cccn1`, the Potency entry in [1], in [2], in assay [3], in [4], in assay [6] and in assay [17] was “inactive” throughout. For the same molecule, the Potency entry in [7], in [8], in [19], in assay [9], in assay [20] and in assay [10] was “inactive” each time. Moreover, the Potency result in [11] and in assay [12] was “inactive” throughout.

Take `C=C1C[C@H]2[C@H]3CCC(=O)[C@@]3(C)CC[C@@H]2[C@@]2(C)C=CC(=O)C=C12`: the Potency entry in [1], in assay [2], in assay [3], in assay [4], in [5] and in [7] was “inactive” throughout. Moreover, the Potency entry in assay [8], in assay [19], in assay [9], in assay [10], in [18] and in [11] was “inactive” each time. Besides, the Potency result in assay [12] was “inactive”.

With `CCCCCC[C@H]1C(=O)O[C@H](C)[C@H](NC(=O)c2cccc(NC=O)c2O)C(=O)O[C@@H](C)[C@@H]1OC(=O)CC(C)C`, the Potency is 4.85 µM (active) in [1]; 1.22 µM (active) in assay [2]; 0.0372 µM (active) in assay [4]; 0.187 µM (active) in assay [5]; 0.296 µM (active) in assay [13]; 0.0469 µM (active) in assay [6]. In addition, the Potency was 0.0235 µM (active) in [14]; 11.8 µM (active) in assay [8]; 23.5 µM (active) in assay [15]; 0.122 µM (active) in assay [20]; 0.0611 µM (active) in assay [16]. Further, the Potency result in assay [7], in assay [19] and in [12] was “inactive” each time.

Regarding `O=C(N[C@@H](COc1ccc2[nH]c(=O)[nH]c2c1)c1ccccc1)c1cccn(Cc2ccc(F)c(F)c2)c1=O`, the Potency entry in [1], in assay [2], in [3], in assay [7], in assay [9] and in assay [12] was “inactive” throughout. Also, the Potency is 20.9 µM (active) in assay [5], 18.7 µM (active) in [6], 18.7 µM (active) in [8] and 30.6 µM (active) in [16].
